# Measurements from ChEMBL document CHEMBL1201862, “PubChem BioAssay data set” (2004).
# About 800 (5.3%) of roughly 15,000 sequences were called active. Cut-off read from the data, not from the text of the source: active = GI50 up to about 1.1 µM and inactive = higher. A selection follows. Potency and affinity values are given separately.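 Where inhibition never reached the appropriate level, the endpoint shown equals the highest concentration tested. Otherwise, values were interpolated linearly from a five-concentration, 48-hour dose response in 96-well plates. GI50 is the concentration that inhibits growth by half.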
# System: DMS-114
# Test: NCI tumour cell line growth inhibition, 48 h
row,Substance,GI50 [µM]
1,"[Bis(aminomethyl)tetramethylenesilane]dichloropaltinum(II), CHEMBL2146205",5.89
2,"[Bis(aminomethyl)diethylsilane]tetrachloroplatinum(IV), CHEMBL2146203",2.23
3,"cis-Bis[[(trimethylsilyl)methyl]amino]tetrachloroplatinum(IV), CHEMBL2146191",4.09
4,"[Bis(aminomethyl)pentamethylenesilane]dichloropaltinum(II), CHEMBL2146202",4.01
5,"[Bis(aminomethyl)dimethylsilane]dichloroplatinum (II), CHEMBL2146201",12
6,"[Bis(aminomethyl)pentamethylenesilane]tetrachloropaltinum(IV), CHEMBL2146204",2
7,"[Bis(aminomethyl)ethylmethylsilane]tetrachloroplatinum(IV), CHEMBL2146192",1.17
8,"mu-(1,7-nanodiamine-N,N')bis-(cis-aminedichloroplatimum (II)), CHEMBL2146215",6.18
9,"[Bis(aminomethyl)dimethylsilane]tetrachloroplatinum(IV), CHEMBL2146190",1.38
10,"[Bis(aminomethyl)tetramethylenesilane]tetrachloropaltinum(IV), CHEMBL2146189",1.91
